# Test results reported in PubChem BioAssay AID1159580 (chemical genetic matrix, 2015).
# Several values for one entry are separate records, joined by “and”; a condition that tells them apart may be missing. Equal entries are not always repeated. In all, about 5,500 compounds went through this assay and about 2,000 (36%) were called active. About 18% were inconclusive and are not listed. This is one part of the list. Unmarked numbers belong to inactive results. No stated cut-off is given here; in the data, active means normalized growth mostly below about 0.91 (no sharp cut-off); inconclusive means no clear call, values can overlap the other calls; inactive means mostly above about 0.92.
# Assay: chemical genetic growth profiling, strain panel (AID 1159580);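 further: tested at 20 µM; growth read once vehicle control cultures reached saturation at 30 °C; 1 = growth at the plate median or of vehicle wells; lower values mean less growth of the strain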
# Details: growth OD
smiles,measurement,setting,value
CC(C)C(=O)Nc1ccc([N+](=O)[O-])c(C(F)(F)F)c1,normalized growth,"S. cerevisiae deletion strains, locus YKL009W, strain mrt4, hits give low values",0.984
same,normalized growth,"S. cerevisiae deletion strains, locus YKL068W, hits give low values",0.984
same,normalized growth,"S. cerevisiae deletion strains, locus YKL085W, strain MDH1 (second series), hits give low values",0.987
same,normalized growth,"S. cerevisiae deletion strains, locus YKL085W, strain MDH1, hits give low values",0.987
same,normalized growth,"S. cerevisiae deletion strains, locus YKL160W, strain elf1, hits give low values",1
same,normalized growth,"S. cerevisiae deletion strains, locus YKL190W, strain CNB1, hits give low values",0.992
same,normalized growth,"S. cerevisiae deletion strains, locus YKR001C, strain vps1, hits give low values",0.837 (active)
same,normalized growth,"S. cerevisiae deletion strains, locus YKR026C, strain gcn3, hits give low values",1.01
same,normalized growth,"S. cerevisiae deletion strains, locus YKR091W, strain srl3, hits give low values",1.01
same,normalized growth,"S. cerevisiae deletion strains, locus YLL001W, strain dnm1, hits give low values",1.03
same,normalized growth,"S. cerevisiae deletion strains, locus YLL026W, hits give low values",1.02
same,normalized growth,"S. cerevisiae deletion strains, locus YLL041C, strain sdh2, hits give low values",1.01
same,normalized growth,"S. cerevisiae deletion strains, locus YLR027C, strain aat2, hits give low values",1.02
same,normalized growth,"S. cerevisiae deletion strains, locus YLR039C, strain RIC1, hits give low values",0.826
same,normalized growth,"S. cerevisiae deletion strains, locus YLR058C, strain SHM2, hits give low values",0.99
same,normalized growth,"S. cerevisiae deletion strains, locus YLR102C, strain apc9, hits give low values",0.968
same,normalized growth,"S. cerevisiae deletion strains, locus YLR113W, strain HOG1, hits give low values",0.93
same,normalized growth,"S. cerevisiae deletion strains, locus YLR221C, strain rsa3, hits give low values",1.04
same,normalized growth,"S. cerevisiae deletion strains, locus YLR258W, strain gsy2, hits give low values",1.02
same,normalized growth,"S. cerevisiae deletion strains, locus YLR262C, strain YPT6 (second series), hits give low values",1.01
same,normalized growth,"S. cerevisiae deletion strains, locus YLR262C, strain YPT6, hits give low values",0.899
same,normalized growth,"S. cerevisiae deletion strains, locus YLR268W, strain sec22, hits give low values",0.96
same,normalized growth,"S. cerevisiae deletion strains, locus YLR320W, strain mms22, hits give low values",1.03
same,normalized growth,"S. cerevisiae deletion strains, locus YLR330W, strain CHS5, hits give low values",0.987
same,normalized growth,"S. cerevisiae deletion strains, locus YLR342W, strain FKS1 (second series), hits give low values",0.96
same,normalized growth,"S. cerevisiae deletion strains, locus YLR342W, strain FKS1, hits give low values",1.01
same,normalized growth,"S. cerevisiae deletion strains, locus YLR357W, strain rsc2, hits give low values",1.09
same,normalized growth,"S. cerevisiae deletion strains, locus YLR370C, strain arc18, hits give low values",1.03
same,normalized growth,"S. cerevisiae deletion strains, locus YLR371W, strain rom2, hits give low values",0.974
same,normalized growth,"S. cerevisiae deletion strains, locus YLR384C, strain iki3, hits give low values",1.03
same,normalized growth,"S. cerevisiae deletion strains, locus YLR418C, strain cdc73, hits give low values",0.896
same,normalized growth,"S. cerevisiae deletion strains, locus YML016C, strain PPZ1, hits give low values",0.981
same,normalized growth,"S. cerevisiae deletion strains, locus YML032C, strain rad52, hits give low values",0.974
same,normalized growth,"S. cerevisiae deletion strains, locus YML120C, strain ndi1, hits give low values",1.01
same,normalized growth,"S. cerevisiae deletion strains, locus YML124C, strain tub3, hits give low values",0.972
same,normalized growth,"S. cerevisiae deletion strains, locus YMR058W, strain fet3, hits give low values",1.03
same,normalized growth,"S. cerevisiae deletion strains, locus YMR078C, strain ctf18, hits give low values",0.976
same,normalized growth,"S. cerevisiae deletion strains, locus YMR125W, strain sto1, hits give low values",1.03
same,normalized growth,"S. cerevisiae deletion strains, locus YMR129W, hits give low values",1.02
same,normalized growth,"S. cerevisiae deletion strains, locus YMR205C, strain PFK2, hits give low values",1.02
same,normalized growth,"S. cerevisiae deletion strains, locus YMR223W, strain ubp8, hits give low values",0.982
same,normalized growth,"S. cerevisiae deletion strains, locus YMR231W, strain pep5, hits give low values",1.03
same,normalized growth,"S. cerevisiae deletion strains, locus YMR263W, strain SAP30, hits give low values",0.982 and 1
same,normalized growth,"S. cerevisiae deletion strains, locus YMR307W, strain GAS1, hits give low values",0.832
same,normalized growth,"S. cerevisiae deletion strains, locus YNL067W, strain RPL9B, hits give low values",0.99
same,normalized growth,"S. cerevisiae deletion strains, locus YNL071W, strain lat1, hits give low values",1.02
same,normalized growth,"S. cerevisiae deletion strains, locus YNL128W, strain TEP1, hits give low values",1.01
same,normalized growth,"S. cerevisiae deletion strains, locus YNL153C, strain GIM3, hits give low values",0.99 and 0.977
same,normalized growth,"S. cerevisiae deletion strains, locus YNL175C, strain NOP13, hits give low values",0.977
same,normalized growth,"S. cerevisiae deletion strains, locus YNL183C, strain NPR1, hits give low values",0.91
same,normalized growth,"S. cerevisiae deletion strains, locus YNL197C, strain WHI3, hits give low values",0.968
same,normalized growth,"S. cerevisiae deletion strains, locus YNL209W, strain ssb2, hits give low values",1.01
same,normalized growth,"S. cerevisiae deletion strains, locus YNL224C, strain SQS1, hits give low values",0.96
same,normalized growth,"S. cerevisiae deletion strains, locus YNL233W, strain BNI4, hits give low values",0.955
same,normalized growth,"S. cerevisiae deletion strains, locus YNL248C, strain rpa49, hits give low values",1.06
same,normalized growth,"S. cerevisiae deletion strains, locus YNL250W, strain rad50, hits give low values",0.989
same,normalized growth,"S. cerevisiae deletion strains, locus YNL271C, strain bni1, hits give low values",0.975
same,normalized growth,"S. cerevisiae deletion strains, locus YNL298W, strain CLA4, hits give low values",0.978
same,normalized growth,"S. cerevisiae deletion strains, locus YNL307C, strain MCK1, hits give low values",0.958
same,normalized growth,"S. cerevisiae deletion strains, locus YNL322C, strain KRE1 (second series), hits give low values",1.02
same,normalized growth,"S. cerevisiae deletion strains, locus YNL322C, strain KRE1, hits give low values",0.997 and 1.04
same,normalized growth,"S. cerevisiae deletion strains, locus YNR049C, strain mso1, hits give low values",1.02
same,normalized growth,"S. cerevisiae deletion strains, locus YNR052C, strain pop2, hits give low values",0.978
same,normalized growth,"S. cerevisiae deletion strains, locus YOL006C, strain TOP1, hits give low values",0.851
same,normalized growth,"S. cerevisiae deletion strains, locus YOL012C, strain htz1",1.09
same,normalized growth,"S. cerevisiae deletion strains, locus YOL147C, strain pex11, hits give low values",0.978
same,normalized growth,"S. cerevisiae deletion strains, locus YOR001W, strain rrp6, hits give low values",1.05
same,normalized growth,"S. cerevisiae deletion strains, locus YOR061W, strain CKA2, hits give low values",0.987
same,normalized growth,"S. cerevisiae deletion strains, locus YOR069W, strain VPS5, hits give low values",0.99
same,normalized growth,"S. cerevisiae deletion strains, locus YOR070C, strain gyp1, hits give low values",1
same,normalized growth,"S. cerevisiae deletion strains, locus YOR080W, strain dia2, hits give low values",1.03
same,normalized growth,"S. cerevisiae deletion strains, locus YOR083W, strain WHI5 (second series), hits give low values",0.9
same,normalized growth,"S. cerevisiae deletion strains, locus YOR083W, strain WHI5, hits give low values",0.999
same,normalized growth,"S. cerevisiae deletion strains, locus YOR106W, strain vam3, hits give low values",1.04
same,normalized growth,"S. cerevisiae deletion strains, locus YOR136W, strain idh2, hits give low values",0.981
same,normalized growth,"S. cerevisiae deletion strains, locus YOR144C, strain elg1, hits give low values",0.966
same,normalized growth,"S. cerevisiae deletion strains, locus YOR184W, strain ser1, hits give low values",0.939
same,normalized growth,"S. cerevisiae deletion strains, locus YOR231W, strain MKK1, hits give low values",0.952
same,normalized growth,"S. cerevisiae deletion strains, locus YOR265W, strain rbl2, hits give low values",1
same,normalized growth,"S. cerevisiae deletion strains, locus YOR270C, strain vph1, hits give low values",1.03
same,normalized growth,"S. cerevisiae deletion strains, locus YOR290C, strain snf2, hits give low values",1.02
same,normalized growth,"S. cerevisiae deletion strains, locus YOR316C, strain cot1, hits give low values",0.977
same,normalized growth,"S. cerevisiae deletion strains, locus YPL051W, strain arl3, hits give low values",1
same,normalized growth,"S. cerevisiae deletion strains, locus YPL055C, strain LGE1, hits give low values",0.953 and 1.01
same,normalized growth,"S. cerevisiae deletion strains, locus YPL078C, strain atp4, hits give low values",1
same,normalized growth,"S. cerevisiae deletion strains, locus YPL106C, strain sse1, hits give low values",1.01
same,normalized growth,"S. cerevisiae deletion strains, locus YPL240C, strain hsp82, hits give low values",1
same,normalized growth,"S. cerevisiae deletion strains, locus YPL241C, strain CIN2, hits give low values",0.985 and 1
same,normalized growth,"S. cerevisiae deletion strains, locus YPL256C, strain CLN2, hits give low values",0.991
same,normalized growth,"S. cerevisiae deletion strains, locus YPR119W, strain clb2, hits give low values",0.973
same,normalized growth,"S. cerevisiae deletion strains, locus YPR141C, strain kar3, hits give low values",0.98
same,normalized growth,"S. cerevisiae deletion strains, locus YPR163C, strain tif3, hits give low values",0.987
same,normalized growth,"S. cerevisiae deletion strains, locus YPR167C, strain met16, hits give low values",0.984
same,normalized growth,"S. cerevisiae deletion strains, strain wtn01, hits give low values",0.954
same,normalized growth,"S. cerevisiae strains, strain wild type, hits give low values",0.986
